Assay outcomes as filed in PubChem.
Shown are actives, neighbours in structure and some others; about 5.3% of the full set was active somewhere.
BAZ2B inh – BAZ2B (human) inhibition. Q9UIF8. AlphaScreen BAZ2B-H3K14Ac peptide displacement. Potency, µM (highest dose often 114 µM), for the others: at the top dose activity change, negative = inhibition, hits mostly inhibitors. 360,000 compounds, 4.4% hits; note: potency is the fitted concentration of half-maximal effect; % is set by controls: 0 for no effect and ±100 for the full control effect; nearly all actives have a fitted effect of over 60% in size
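Protein-peptide AlphaScreen: BAZ2B 50 nM, b-H3K14Ac 50 nM, 1x PBS pH 7.4 + 0.01% Tween-20. Preincubation 30 min RT; cpd 30 min RT (top 110 uM); beads 20 min RT, light-protected.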
TDP1 block – TDP1 (human) enzyme inhibition. Potency, µM (doses to about 130 µM), for the others: at the highest dose activity change, negative = inhibition, usual class: inhibitors. Q9NUW8. 350,000 compounds, 0.28% hits. recombinant TDP1, AlphaScreen DNA substrate cleavage; note: potency is the fitted concentration of half-maximal effect; % is set by controls: 0 for no effect and ±100 for the full control effect; nearly all actives have a fitted effect of over 40% in size
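Compounds were preincubated with Tdp1 (1 nM final) for 15 min at room temperature before substrate (15 nM final) started a 5 min reaction; beads (10 ug/ml final) were then added for 10 min before AlphaScreen detection.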
Six1-Eya2 blk – blocks human Six1 binding to Eya2. Q15475+O00167. AlphaScreen GST-Six1/His-Eya2 binding, biochemical; stronger effect = lower value. activity change, % (concentration not given with the values). 360,000 compounds, 0.56% hits; in the data active = activity change below about -65%; inconclusive = mostly about -30% to -63%; note: % is set by controls: 0 for no effect and ±100 for the full control effect
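AlphaScreen with GST-Six1 and His-Eya2 (5X mix: 250 nM and 500 nM), glutathione donor and nickel acceptor beads; buffer 50 mM Tris pH 8.0, 300 mM NaCl, 1 mM TCEP; 1 h at 37 C in the dark.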
HP1b binding inh – blocks HP1-beta chromodomain binding to methylated histone tails; AlphaScreen HP1-beta / biotin-H3K9me3 peptide binding; 390,000 compounds, 0.56% hits; Potency, µM (series often up to 114 µM), inactives show top-dose activity change, negative = inhibition, most hits filed as inhibitors; P83916; note: potency is the fitted concentration of half-maximal effect; nearly all actives have a fitted effect of over 70% in size
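AlphaScreen: HP1-beta (50 nM) preformed 30 min with biotin-H3(1-18)K9me3 peptide (50 nM) in PBS pH 7.4, 0.01% Tween-20. Compound added for 30 min at RT, then streptavidin donor/nickel chelate acceptor beads (10 ug/mL) for 30 min.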
CtBP-E1A inh – CtBP/E1A binding inhibition. 340,000 compounds, 0.49% hits. activity change, % (no concentration beside the values). AlphaScreen GST-E1A/His-CtBP binding, 1536-well; stronger effect = lower value. AID 651724; in the data active = activity change below about -65%; inconclusive = mostly about -30% to -63%; note: % is set by controls: 0 for no effect and ±100 for the full control effect
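Protein mix (5X: 125 nM each GST-E1A, His-CtBP) was incubated with pinned compound 2 h at 37 deg C in dark, in 50 mM Tris pH 8.0 buffer with 300 mM NaCl. Glutathione donor and nickel acceptor beads followed; AlphaScreen signal read after 1 h.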
JMJD2A Tudor – blocks the human JMJD2A Tudor domain; AlphaScreen JMJD2A-Tudor / H3K4me3 peptide binding; Potency, µM (series often up to 114 µM), without a hit: at the highest dose activity change, negative = inhibition, actives largely listed as inhibitors; 390,000 compounds, 4.4% hits; note: potency is the fitted concentration of half-maximal effect; % is set by controls: 0 for no effect and ±100 for the full control effect; nearly all actives have a fitted effect of over 50% in size
Target sequence (O75164 whole entry, looked up, the tested form may be a part): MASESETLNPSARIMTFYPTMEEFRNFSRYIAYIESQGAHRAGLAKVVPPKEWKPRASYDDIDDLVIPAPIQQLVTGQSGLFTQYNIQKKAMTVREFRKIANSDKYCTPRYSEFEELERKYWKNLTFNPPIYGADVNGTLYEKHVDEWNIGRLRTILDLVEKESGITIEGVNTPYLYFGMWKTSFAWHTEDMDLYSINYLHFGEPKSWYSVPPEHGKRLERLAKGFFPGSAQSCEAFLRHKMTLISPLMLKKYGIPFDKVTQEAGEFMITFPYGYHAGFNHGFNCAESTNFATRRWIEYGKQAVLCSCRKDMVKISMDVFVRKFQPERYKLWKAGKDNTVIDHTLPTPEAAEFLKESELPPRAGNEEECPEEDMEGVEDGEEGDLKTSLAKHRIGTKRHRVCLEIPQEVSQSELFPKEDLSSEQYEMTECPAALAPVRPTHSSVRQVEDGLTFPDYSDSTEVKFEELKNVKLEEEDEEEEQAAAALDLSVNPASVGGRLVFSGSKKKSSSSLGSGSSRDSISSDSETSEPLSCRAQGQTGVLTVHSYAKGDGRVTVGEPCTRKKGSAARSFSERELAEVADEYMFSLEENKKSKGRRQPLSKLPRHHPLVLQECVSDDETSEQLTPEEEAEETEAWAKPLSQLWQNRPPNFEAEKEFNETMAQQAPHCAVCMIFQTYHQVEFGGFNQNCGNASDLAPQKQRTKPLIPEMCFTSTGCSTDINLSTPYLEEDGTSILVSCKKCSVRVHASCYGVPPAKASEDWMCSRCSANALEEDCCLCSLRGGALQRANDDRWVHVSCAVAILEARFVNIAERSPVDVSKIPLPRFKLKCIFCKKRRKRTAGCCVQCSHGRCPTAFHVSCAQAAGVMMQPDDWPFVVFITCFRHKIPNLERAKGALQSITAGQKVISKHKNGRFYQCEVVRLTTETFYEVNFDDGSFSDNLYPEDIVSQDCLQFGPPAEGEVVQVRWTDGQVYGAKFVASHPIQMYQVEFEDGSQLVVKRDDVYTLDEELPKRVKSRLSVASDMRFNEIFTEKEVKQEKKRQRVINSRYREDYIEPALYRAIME
An asterisk follows results filed as active; ? = inconclusive; . = not tested or not shown; [ ] = remark or other dose. Unless noted, calls come from the whole dose curve; as a rule, active = well fitted inhibition curve with a large enough effect; inconclusive = small, poorly fitted or top-dose-only effect; inactive = no such curve, though single readings can be large or run the other way.

SMILES	BAZ2B inh	TDP1 block	Six1-Eya2 blk	HP1b binding inh	CtBP-E1A inh	JMJD2A Tudor
C[C@@H]1NC(=O)[C@H](CCCN=C(N)N)NC(=O)c2cc([N+](=O)[O-])cc(I)c2OCC[C@@H](C(N)=O)NC1=O	?	3%	.	.	.	.
CCc1sc(C(=O)Nc2ncccc2C)cc1C	-18%	12%	9	-4%	6	-14%
O=S(=O)(NCc1ccc(F)cc1)c1ccc(N2CCCCS2(=O)=O)cc1	-8%	-6%	.	13%	.	-2%
COc1cc(OC)c2ccc(=O)oc2c1C(CCN1CCCC(C)C1)c1ccc(N(C)C)cc1 (stereo not drawn)	?	14%	-29	-20%	-25	35µM*
Cc1sc2ncnc(N(C)CCc3ccccn3)c2c1C	25µM*	-8%	3	18µM*	-2	1.4µM*
OCCN(Cc1ccccc1)Cc1cccc(Cl)c1Cl	50µM*	16µM*	9	?	6	10µM*
C=C1C2CC[C@@]3(C)C(c4ccoc4)OC(=O)C[C@@]13OC1CC(OC(C)=O)C(C)(C)C(CC(=O)OC)[C@@]12C (stereo partly drawn)	.	14%[56.1 µM]	.	.	.	.
Cc1ccc(S(=O)(=O)NCc2n[nH]c(=S)n2C)cc1	6%	-4%	2	23%	-4	7.9µM*
CCCn1c(N)c(C(=O)CN(C)CC(=O)Nc2ccc(C)cc2)c(=O)[nH]c1=O	9%	0%	-6	33%	-7	22µM*
Cc1cc(C)c(OCC(O)CN2CCN(C(=O)c3ccccc3)CC2)c(C)c1 (stereo not drawn)	?	6%	3	?	.	22µM*
O=S(=O)(Nc1cccc2ccccc12)c1ccc2ccccc2c1	.	1%	.	?	.	79µM*
Cc1ccccc1-c1nc2c3ccccc3nc(=S)n2[nH]1	?	.	6	43%	-2	-16%
CC1CC(C)CN(CCOc2ccc(Cl)cc2Cl)C1 (stereo not drawn)	56µM*	-2%	12	?	28	2.8µM*
C[n+]1ccccc1/C=C/c1ccc(F)c(F)c1	?	.	-16	17%	-18	-1%
COc1ccc2c(c1)c(=O)oc1c(C)c(OC(C)C(=O)NCC3CCC(C(=O)O)CC3)ccc12 (stereo not drawn)	2%	.	-5	28%	-1	-14%
Cc1cccc(OCc2n[nH]c(=S)n2-c2ccccc2)c1	?	3%	5	7%	?	?
C=C(C)CSc1nc2sc3c(c2c(=O)n1-c1ccccc1)CC(C(C)C)OC3 (stereo not drawn)	-2%	-6%[12.3 µM]	.	21%	.	-12%
O=C(c1ccc(F)cc1F)N1CCC(c2nc(-c3ccc(S(=O)(=O)N4CCCC4)cc3)no2)CC1	0%	-2%	.	39%	.	-11%
Cc1nn(CC(=O)NC(C)c2ccccc2)c(=O)c2cc3occc3n12 (stereo not drawn)	2%	0%	.	20%	.	-36%
CCOC(=O)c1c(-c2cccc([N+](=O)[O-])c2)csc1N	50µM*	2%	-12	-24%	-15	?
O=C(O)CCCN1C(=O)C(=O)/C(=C(/O)c2ccccc2)C1/C=C/c1ccccc1 (stereo not drawn)	?	-2%	-2	2%	3	45µM*
CC1(C)CC(=O)C2=C(C1)Nc1[nH]c(=S)[nH]c(=O)c1C2c1ccccc1 (stereo not drawn)	-35%	6%	-2	-3%	0	45µM*
CCOC(=O)CSc1nnc(-c2ccc3ncccc3c2)n1C	-38%	3%	1	47%	.	5%
O=C1S/C(=C\c2cccs2)C(=O)N1c1ccc(O)cc1	2%	.	-3	19%	.	-16%
CCOc1ccc(-c2ccc(NS(=O)(=O)c3ccc(C)cc3)cc2)nn1	-16%	3%	.	13%[57 µM]	.	-21%
SMILES	BAZ2B inh	TDP1 block	Six1-Eya2 blk	HP1b binding inh	CtBP-E1A inh	JMJD2A Tudor
CCOc1cc(C=O)cc(N=Nc2cccc([N+](=O)[O-])c2)c1O	25µM*	8%	-15	?	-12	?
O=C(CNS(=O)(=O)c1ccc([N+](=O)[O-])cc1)N/N=C/c1ccc(O)cc1O	4%	.	-73*	18%	?	-21%
Cc1ccc(C(=O)N2CCN(c3ccc(NC(=O)COc4ccccc4C)cc3)CC2)cc1	35µM*	5%	-25	-17%	-11	?
CN(C)CCCN1C(=O)c2cccc3c([N+](=O)[O-])ccc(c23)C1=O	?	3%	-9	1%	-12	-28%
COc1cc2[nH]c(Cl)c([N+](=O)[O-])c2cc1OC	56µM*	.	-17	-18%	-21	?
CC1=NOC(=O)/C1=C/c1ccc(O)cc1	50µM*	-4%	-6	41%	10	16µM*
Clc1ccc(-c2csc3ncnc(Cl)c23)cc1	3%	5%	0	45%[57 µM]	-4	7%
COc1cccc(N2C(=O)CC(Nc3ccc(N4CCOCC4)cc3)C2=O)c1 (stereo not drawn)	-6%	7%	-14	-12%	7	?
O=c1cc(-c2ccc(F)cc2F)[nH]c2ccc(F)cc12	.	-5%[234 µM]	.	.	.	.
CC(C)NC(=O)N(C)C[C@H]1Oc2c(NC(=O)Cc3ccccc3)cccc2C(=O)N([C@H](C)CO)C[C@@H]1C	.	1%	9	2%	-18	?
O=C(O)c1ccc(Cl)c(NC(=S)NC(=O)c2cccc(COc3ccccc3)c2)c1	50µM*	?	-12	?	0	?
N/C(=N\OC(=O)COc1ccc(Cl)cc1Cl)c1ccccn1	-14%	6%	-1	28%	.	2%
Cc1c(Cl)c(-c2n[nH]c(=S)n2CC(C)C)nn1C	29%	3%	-3	?	1	5µM*
O=C(O)c1cc(S(=O)(=O)Nc2ccc(N3CCCCC3)cc2)ccc1Cl	-32%	0%	1	10%	5	-30%
CCn1c(CNS(=O)(=O)c2ccc(Br)cc2)nnc1SC	-15%	4%	4	36%	-21	-12%
CCc1ccccc1NC(=O)Cn1nnc2sc3c(c2c1=O)CCC(C(C)(C)C)C3 (stereo not drawn)	-18%	0%	.	14%	.	-18%
N#CN1CCC(NC(=O)c2cccc(F)c2)CC1	.	-1%	.	.	.	-12%
Cc1c(NC(=O)c2cn3ccccc3n2)cccc1-n1cnnn1	-11%	11%	-3	14%	3	20µM*
CC1NC(=O)NC1CCCCCC(=O)Nc1ccc(F)c(Cl)c1 (stereo not drawn)	0.79µM*	11%	14	1.1µM*	7	?
CCN1CCN(CCNC(=O)c2ccc3c(c2)N(Cc2ccc(F)cc2)C(=O)/C(=C/c2ccccc2)S3)CC1	40µM*	5%	-9	?	-11	?
CCN(CC)c1ccc(Nc2nc(N3CCOCC3)c3ccccc3n2)cc1	18µM*	12%	-81*	-88%	-78*	18µM*
